Assay [1] can be described thus: small molecules captured by biotinylated probe aFSTL3 – biochemical, small-molecule microarray, fluorescence 635/667, stem cell growth factor project, primary screen (AID 1064).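 Further: measures binding of the biotinylated anti-FSTL3 antibody to printed compounds.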 The conditions noted are these: higher = more signal.
Assay [2] can be described thus: binders from COS7 lysate, DM2A8 probe, primary screen, torsin A project, cell lysate, small-molecule microarray, fluorescence 635/667 (AID 1065). The conditions noted are these: higher = more signal, COS7 lysate expressing mutant human TOR1A.
Assay [3] is described as follows: small molecules captured by biotinylated probe aFGF2 – biochemical, small-molecule microarray, fluorescence 635/667, stem cell growth factor project, primary screen (AID 1067).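 Further: measures binding of biotinylated aFGF2 protein to printed compounds on slides; z-score merges feature fluorescence and signal-to-noise across triplicate slides.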 The conditions noted are these: higher = more signal.
The nature of assay [4]: small molecules captured by biotinylated probe aFGF10 – biochemical, small-molecule microarray, fluorescence 635/667, stem cell growth factor project, primary screen (AID 1071).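 Further: score merges 667 nm spot intensity and signal to noise from triplicate slides.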 The conditions noted are these: higher = more signal.
Assay [5] deals with Neurogenic locus notch homolog protein 2 (Homo sapiens) (UniProt Q04721). Kind of assay: small molecules binding Notch2 protein – biochemical, small-molecule microarray, 635 nm fluorescence, stem cell growth factors, primary screen (AID 1073). The conditions noted are these: higher = more signal.
For assay [6], the target named is Pro-neuregulin-1, membrane-bound isoform (Homo sapiens) (UniProt Q02297). Kind of assay: small molecules binding neuregulin-1 protein – biochemical, small-molecule microarray, fluorescence 635/667, psychiatric disease protein project, primary screen (AID 1075).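 Further: score combines 667 nm spot fluorescence with signal to noise.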 The conditions noted are these: NRG1 binding, 635 nm fluorescence, higher = more signal.
In assay [7] the test system is Neuregulin-1 EGF-like domain. Kind of assay: small molecules binding NRG1 EGF domain – biochemical, small-molecule microarray, 635 nm fluorescence, primary screen (AID 1081).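 Further: binding of the protein to compounds printed on small-molecule microarray slides.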 The conditions noted are these: higher = more signal.
Assay [8] can be described thus: FRG1 expression reporter modulators in myotubes – cell-based, C2C12 myotubes, firefly/Renilla luciferase, luminescence, FRG1 inhibition for FSHD, primary screen (AID 1084). The conditions noted are these: FRG1 promoter luciferase, higher = more signal, called active from +8 up or from −8 down.
Assay [9] in a line: small molecules captured by biotinylated probe aFST – biochemical, small-molecule microarray, fluorescence 635/667, stem cell growth factor project, primary screen (AID 1086).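 Further: score merges 667 nm fluorescence with signal-to-noise of each printed compound spot.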 The conditions noted are these: higher = more signal.
Assay [10] in a line: binders of probe aHhip on microarray, primary screen, stem cell growth factor project, biochemical, small-molecule microarray, fluorescence 635/667 (AID 1087).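 Further: score merges spot fluorescence at 667nm with spot signal to noise ratio.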 The conditions noted are these: higher = more signal.
Assay [11] has as its system PRMT1 (protein arginine N-methyltransferase 1). Kind of assay: small molecules binding arginine methyltransferase PRMT1 – biochemical, small-molecule microarray, 635 nm fluorescence, primary screen (AID 1088).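 Further: binding of Prmt1 protein to compounds spotted on small-molecule microarray slides.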 The conditions noted are these: higher = more signal.
A short description of assay [12]: growth effects on S. cerevisiae YJM789 – YJM789 clinical isolate, OD600, 24 h, basal, primary screen (AID 1089).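 Further: growth of clinical yeast isolate S. cerevisiae YJM 789 seeded 1000 cells per well; test concentration not given here.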 The conditions noted are these: higher = more signal, called active from +8 up or from −8 down.
Assay [13] in a line: S. pombe growth modifiers, basal conditions – strain 972, OD600, 24 h, no modulator, primary screen (AID 1090).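 Further: basal condition with compound alone and no growth modifier present; test concentration not given here.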 The conditions noted are these: S. pombe 972 growth, higher = more signal, called active from +8 up or from −8 down.
A short description of assay [14]: budding yeast growth modifiers under rapamycin – strain BY4716, OD600, 96 h, primary screen (AID 1091). Further: test concentration not given here. The conditions noted are these: S. cerevisiae BY4716 + rapamycin, higher = more signal, called active from +8 up or from −8 down.
Assay [15] concerns the target Torsin-1A-interacting protein 2 (Homo sapiens) (UniProt Q8NFQ8). Kind of assay: small molecules binding lysate-expressed LULL1 – cell lysate, human LULL1 lysate, 635/667 nm fluorescence, primary screen (AID 1092).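 Further: probe is lysate of COS7 cells overexpressing human LULL1; score merges per-feature 667 nm fluorescence with signal-to-noise.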 The conditions noted are these: small-molecule microarray, hLULL1 lysate binding, 635 nm fluorescence; higher = more signal.
A short description of assay [16]: optical density change of DRC41 E. coli – strain DRC41, OD650, 24 h, E. coli filamentation project, primary screen (AID 1093).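 Further: MC1000 strain lacking acrAB efflux and sulA so SOS filamentation is blocked; test concentration not given here.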 The conditions noted are these: E. coli DRC41 growth, higher = more signal, called active from +8 up or from −8 down.
Assay [17] can be described thus: probe aLefty2 binding to arrayed compounds – biochemical, biotinylated probe, 635/667 nm fluorescence, primary screen (AID 1094).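 Further: score merges spot fluorescence near 667 nm with spot signal-to-noise ratio.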 The conditions noted are these: small-molecule microarray, higher = more signal.
Assay [18] has as its system Noggin (protein binding on small-molecule microarray). Kind of assay: small molecules binding Noggin protein – biochemical, 635/667 nm fluorescence, primary screen (AID 1095).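 Further: score merges 667 nm feature fluorescence with signal to noise over triplicate slides.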 The conditions noted are these: 635 nm fluorescence, higher = more signal.
In assay [19] the target is Neurogenic locus notch homolog protein 3 (Homo sapiens) (UniProt Q9UM47). Kind of assay: small molecules binding NOTCH3 protein – biochemical, 635/667 nm fluorescence, primary screen (AID 1096). The conditions noted are these: small-molecule microarray, 635 nm fluorescence, higher = more signal.
Assay [20] is described as follows: probe aEGFR binding to arrayed compounds – biochemical, biotinylated probe, 635/667 nm fluorescence, primary screen (AID 1097).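 Further: probe is a biotinylated anti-EGFR antibody binding compounds printed on slides; score combines fluorescence near 667 nm and signal to noise of each spot.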 The conditions noted are these: small-molecule microarray, higher = more signal.

Structures are written as SMILES. Active and inactive are the calls of the source.

Sequence of Pro-neuregulin-1, membrane-bound isoform (Homo sapiens) (Q02297 whole entry, looked up, the tested form may be a part, canonical isoform): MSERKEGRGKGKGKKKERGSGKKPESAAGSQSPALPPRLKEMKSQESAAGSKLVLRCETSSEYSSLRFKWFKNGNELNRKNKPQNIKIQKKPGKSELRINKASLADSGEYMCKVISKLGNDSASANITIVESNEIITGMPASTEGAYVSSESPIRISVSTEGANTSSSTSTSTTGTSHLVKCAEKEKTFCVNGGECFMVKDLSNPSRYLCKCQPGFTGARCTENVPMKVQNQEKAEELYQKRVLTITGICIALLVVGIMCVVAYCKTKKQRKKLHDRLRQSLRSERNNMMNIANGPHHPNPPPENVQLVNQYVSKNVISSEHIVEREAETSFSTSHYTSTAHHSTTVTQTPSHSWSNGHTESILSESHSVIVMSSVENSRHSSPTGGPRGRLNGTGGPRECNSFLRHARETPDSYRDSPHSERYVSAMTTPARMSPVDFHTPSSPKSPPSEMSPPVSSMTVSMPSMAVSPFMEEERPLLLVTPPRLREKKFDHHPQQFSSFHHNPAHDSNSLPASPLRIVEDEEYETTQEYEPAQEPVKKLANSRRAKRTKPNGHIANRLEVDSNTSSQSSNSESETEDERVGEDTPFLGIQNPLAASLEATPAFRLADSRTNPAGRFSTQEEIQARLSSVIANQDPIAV
Sequence of Neurogenic locus notch homolog protein 3 (Homo sapiens) (Q9UM47 whole entry, looked up): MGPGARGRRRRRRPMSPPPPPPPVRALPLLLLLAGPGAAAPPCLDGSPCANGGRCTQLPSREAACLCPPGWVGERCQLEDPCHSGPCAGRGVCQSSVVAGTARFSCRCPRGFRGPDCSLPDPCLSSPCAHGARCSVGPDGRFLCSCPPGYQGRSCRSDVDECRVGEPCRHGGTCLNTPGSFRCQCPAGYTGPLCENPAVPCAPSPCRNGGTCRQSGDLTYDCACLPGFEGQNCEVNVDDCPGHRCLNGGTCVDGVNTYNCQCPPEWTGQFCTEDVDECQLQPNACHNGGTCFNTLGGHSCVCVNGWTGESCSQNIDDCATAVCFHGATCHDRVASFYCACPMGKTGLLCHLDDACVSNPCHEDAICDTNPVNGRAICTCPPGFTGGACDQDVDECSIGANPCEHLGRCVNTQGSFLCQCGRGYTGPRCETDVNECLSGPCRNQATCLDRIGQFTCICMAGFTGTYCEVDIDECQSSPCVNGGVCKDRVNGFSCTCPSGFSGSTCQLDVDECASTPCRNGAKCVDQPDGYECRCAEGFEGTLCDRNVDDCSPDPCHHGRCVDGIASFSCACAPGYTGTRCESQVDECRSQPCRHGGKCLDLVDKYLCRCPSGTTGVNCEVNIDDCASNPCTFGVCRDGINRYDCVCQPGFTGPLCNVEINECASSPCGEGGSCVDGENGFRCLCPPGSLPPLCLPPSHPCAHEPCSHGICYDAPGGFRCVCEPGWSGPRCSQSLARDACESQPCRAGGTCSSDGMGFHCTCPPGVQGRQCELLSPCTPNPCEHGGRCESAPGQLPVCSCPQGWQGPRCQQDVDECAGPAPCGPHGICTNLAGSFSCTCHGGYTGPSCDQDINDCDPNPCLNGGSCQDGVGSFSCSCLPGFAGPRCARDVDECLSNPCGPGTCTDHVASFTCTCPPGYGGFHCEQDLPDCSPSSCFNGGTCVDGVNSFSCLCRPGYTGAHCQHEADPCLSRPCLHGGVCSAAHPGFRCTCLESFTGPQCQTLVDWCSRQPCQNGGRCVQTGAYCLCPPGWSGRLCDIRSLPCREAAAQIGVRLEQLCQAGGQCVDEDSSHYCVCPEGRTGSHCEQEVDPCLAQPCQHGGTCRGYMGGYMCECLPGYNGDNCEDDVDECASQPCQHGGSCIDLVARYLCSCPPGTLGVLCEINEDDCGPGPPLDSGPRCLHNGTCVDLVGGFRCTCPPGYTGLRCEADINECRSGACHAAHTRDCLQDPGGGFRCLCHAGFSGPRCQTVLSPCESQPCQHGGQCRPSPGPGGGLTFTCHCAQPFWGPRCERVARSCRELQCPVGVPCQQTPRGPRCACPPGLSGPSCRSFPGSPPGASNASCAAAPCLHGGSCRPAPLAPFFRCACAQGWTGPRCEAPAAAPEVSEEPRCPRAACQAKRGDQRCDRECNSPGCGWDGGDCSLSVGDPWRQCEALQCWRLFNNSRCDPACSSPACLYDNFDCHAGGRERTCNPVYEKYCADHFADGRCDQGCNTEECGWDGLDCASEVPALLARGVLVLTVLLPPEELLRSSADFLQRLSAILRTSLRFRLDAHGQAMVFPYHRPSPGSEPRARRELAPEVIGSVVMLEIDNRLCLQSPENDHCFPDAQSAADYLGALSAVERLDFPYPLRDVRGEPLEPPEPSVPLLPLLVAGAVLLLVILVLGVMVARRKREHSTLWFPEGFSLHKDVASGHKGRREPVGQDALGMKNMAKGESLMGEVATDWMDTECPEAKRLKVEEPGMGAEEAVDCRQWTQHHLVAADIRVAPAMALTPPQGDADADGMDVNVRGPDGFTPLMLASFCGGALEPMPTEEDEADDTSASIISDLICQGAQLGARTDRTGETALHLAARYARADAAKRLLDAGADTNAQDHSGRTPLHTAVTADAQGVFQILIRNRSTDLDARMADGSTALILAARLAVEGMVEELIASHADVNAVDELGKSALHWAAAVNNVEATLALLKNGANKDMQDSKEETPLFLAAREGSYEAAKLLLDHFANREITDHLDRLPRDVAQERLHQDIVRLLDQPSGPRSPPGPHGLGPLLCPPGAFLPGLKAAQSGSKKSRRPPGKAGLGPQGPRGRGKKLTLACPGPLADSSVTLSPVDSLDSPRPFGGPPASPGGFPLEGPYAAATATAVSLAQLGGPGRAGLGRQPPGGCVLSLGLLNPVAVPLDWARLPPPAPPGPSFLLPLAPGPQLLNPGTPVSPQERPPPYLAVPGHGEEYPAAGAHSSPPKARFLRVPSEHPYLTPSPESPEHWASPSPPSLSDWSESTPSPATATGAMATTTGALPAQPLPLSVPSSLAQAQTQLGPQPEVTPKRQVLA
Sequence of Torsin-1A-interacting protein 2 (Homo sapiens) (Q8NFQ8 whole entry, looked up): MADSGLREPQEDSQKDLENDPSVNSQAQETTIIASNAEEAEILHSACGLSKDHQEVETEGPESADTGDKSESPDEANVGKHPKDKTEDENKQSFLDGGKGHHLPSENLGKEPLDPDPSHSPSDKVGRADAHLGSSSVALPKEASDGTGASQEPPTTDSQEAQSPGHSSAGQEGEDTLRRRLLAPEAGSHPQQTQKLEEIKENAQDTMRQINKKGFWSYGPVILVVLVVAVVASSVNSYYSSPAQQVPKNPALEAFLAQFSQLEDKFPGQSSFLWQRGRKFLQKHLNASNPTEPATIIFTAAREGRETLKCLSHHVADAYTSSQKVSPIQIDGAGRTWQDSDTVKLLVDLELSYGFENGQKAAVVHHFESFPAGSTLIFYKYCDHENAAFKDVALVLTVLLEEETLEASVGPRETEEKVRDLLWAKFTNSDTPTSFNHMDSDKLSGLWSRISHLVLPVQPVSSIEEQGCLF

Regarding `CCCCN1CC=CC23O[C@@H]4/C=C\CCC(C)OC(=O)C4[C@H]2C(=O)N(C(CO)C(C)C)[C@@H]3C1=O` (stereo not given in full), the composite z-score in [1] was -0.513; in assay [2], 0.642; in assay [3], -0.0976; in assay [4], 0.291; in assay [5], -0.358; in assay [6], 0.362. Moreover, the composite z-score is 1.45 in [7]; -0.19 in [9]; -0.201 in [10]; 0.738 in [11]; 2.77 in assay [15]; -0.166 in assay [17]. Also, the composite z-score was 0.21 in assay [18], 0.395 in assay [19] and -0.123 in assay [20]. In addition, the z-score in assay [8] was -0.095 (inactive); in [12], -0.824 (inactive); in [13], -0.753 (inactive); in assay [14] it was -0.528 (inactive); in assay [16], -0.318 (inactive).
`O=C(NCC(F)(F)F)[C@@H]1c2ccccc2C(=O)N(Cc2ccc(OC(F)(F)F)cc2)[C@H]1c1ccc(CO)cc1`: the composite z-score in assay [1] was -0.0966; in assay [2] it was 0.661; in assay [3], -0.0595; in assay [4] it was 0.41; in assay [5] it was 0.8; in assay [6], 1.33. The composite z-score in assay [7] was 1.1; in assay [9], 0.208; in assay [10], -0.25; in assay [11] it was 1.53; in [15], 1.81; in [17], -0.143. Further, the composite z-score in assay [18] is 0.575; in assay [19] it was 0.0891; in assay [20], -0.0978. Besides, the z-score is -1.76 (inactive) in [8]; -0.54 (inactive) in assay [12]; -0.046 (inactive) in assay [13]; -1.1 (inactive) in assay [14]; 0.583 (inactive) in assay [16].
On to `CN(C)C(=O)C1N=C(c2ccc(OCCCO)cc2)N(c2ccccc2)O1` (stereo not given), for which the composite z-score is -0.135 in assay [1]; 0.18 in [2]; 0.0097 in [3]; 0.929 in [4]; 1.19 in assay [5]; 0.869 in assay [6]. The composite z-score in [7] is 1.39; in assay [9], 0.514; in [10], 0.107; in assay [11], 1.56; in assay [15] it was 1.72; in [17], -0.244. The values for the composite z-score in [18], in assay [19] and in [20] were 1.41, 1.05 and 0.123, respectively. The z-score in [8] was 4.85 (inactive); in assay [12], -0.0944 (inactive); in assay [13], -1.17 (inactive); in assay [14], -0.582 (inactive); in [16] it was 1.15 (inactive).
With `C[C@]1(C(=O)NC2CC2)c2ccccc2C(=O)N(Cc2ccccc2)[C@H]1c1ccc(CO)cc1`, the composite z-score in assay [1] is 0.942; in [2], -0.729; in assay [3], -0.116; in assay [4], -0.796; in assay [5], -0.956; in assay [6], -0.145. Also, the composite z-score in [7] was 0.659; in assay [9] it was -0.346; in assay [10], -0.511; in assay [11] it was -1.09; in assay [15], -0.488; in assay [17], -0.0873. The values for the composite z-score in assay [18], in assay [19] and in assay [20] were -0.918, -1.59 and -0.278, respectively. The z-score in assay [8] is -1.69 (inactive); in assay [12], -0.653 (inactive); in [13], -1.75 (inactive); in assay [14], -0.785 (inactive); in assay [16], 1.84 (inactive).
With `COCCCNC(=O)[C@@]1(Cc2ccccc2CN=[N+]=[N-])N=C(c2ccc(OCCCO)cc2)O[C@H]1c1ccccc1`, the composite z-score in assay [1] is -0.102; in assay [2], 2.1; in assay [3] it was 0.0693; in [4], 0.891; in [5], 0.932; in assay [6] it was 1.72. In addition, the composite z-score came to 1.2 in assay [7]; 1.82 in [9]; 0.28 in assay [10]; 1.54 in assay [11]; 3.26 in [15]; 0.0235 in assay [17]. In addition, the composite z-score was 1.13 in assay [18], 1.12 in assay [19] and -0.0267 in assay [20]. The z-score in assay [8] was -2.01 (inactive); in assay [12], 1.06 (inactive); in assay [13], 1.04 (inactive); in assay [14], 11.6 (active); in assay [16], 0.261 (inactive).
`CCCC[C@@H]1C[C@H]1[C@@H](NC(=O)c1cccs1)c1ccc(C(F)(F)F)cc1`: the composite z-score in assay [1] is 0.211; in assay [2] it was -0.0988; in assay [3] it was -0.0783; in assay [4] it was -0.618; in assay [5], -0.845; in [6] it was -0.265. The composite z-score in assay [7] is -0.743; in [9] it was 0.0353; in assay [10], 0.948; in assay [11], 0.183; in assay [15], -0.683; in assay [17], -0.0009. The figures for the composite z-score in assay [18], in assay [19] and in [20] were -0.345, -0.182 and -0.168, respectively. The z-score was -0.878 (inactive) in assay [8]; 1.19 (inactive) in [12]; 1.01 (inactive) in assay [13]; -0.0454 (inactive) in assay [14]; -1.72 (inactive) in assay [16].
Turning to `CC(C)N1C(=O)C[C@@](C(=O)NCCCN(C)C)(c2ccc([N+](=O)[O-])cc2)[C@H]1c1ccc(CO)cc1`, the composite z-score was -0.153 in assay [1]; -0.351 in assay [2]; -0.0328 in assay [3]; 0.589 in assay [4]; -0.072 in assay [5]; 0.454 in assay [6]. Besides, the composite z-score was -0.412 in [7]; 0.27 in assay [9]; -0.409 in [10]; -0.139 in assay [11]; 0.349 in assay [15]; -0.0221 in assay [17]. Also, the composite z-score in assay [18] was -0.131; in [19], -0.233; in [20], -0.124. The z-score in assay [8] is -0.0382 (inactive); in assay [12], -0.768 (inactive); in assay [13], -1.42 (inactive); in assay [14], -0.525 (inactive); in [16], -1.41 (inactive).

These data come from PubChem BioAssay.
